PubChem BioAssay (Tox21)
“And” between values parts separate entries of the source, which are not always exact repeats. Identical values can stand only once. Records with an inconclusive call do not appear. A call without a number means that no potency is given here. The source made the active and inactive calls. The call rests on the fitted dose curve; in most records, active means well fitted activation curve with a large enough effect in the signal ratio in the repeat runs (not every such curve was filed as active); inconclusive means weak or mixed curves; inactive means flat fitted curve, though single readings scatter; the % refers to the signal ratio.

Experiment: p53 small molecule agonists, cell-based qHTS assay (AID 1963582)
Conditions: HCT-116 p53RE-bla reporter, beta-lactamase FRET ratio, 16 h; series mostly up to 66 µM
Summary of the method: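 Agonist activity was scored from beta-lactamase FRET fluorescence in p53RE-bla cells treated 16 h at 37 C with compounds in DMSO, substrate incubation being 2 h at room temperature.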
Potency means the concentration at half of the fitted maximal effect.

SMILES	Potency
NNCCc1ccccc1	inactive
Cc1ccc2ncccc2c1	inactive
CCOCC(=O)O	inactive
CCCOC(=O)c1ccccc1	inactive
CC(C)CC(=O)CC(C)CC(C)C (centres undefined)	inactive
c1ccc2c(c1)[nH]c1ccccc12	inactive
C=CC(=O)OCCOCCOCCOCCOC(=O)C=C	inactive
Cc1ccc(S(=O)(=O)NCl)cc1	inactive
CC1=C(/C=C/C(C)=C/C=C/C(C)=C/C(=O)Nc2ccc(O)cc2)C(C)(C)CCC1	inactive
COC(C)COC(C)COC(C)CO (centres undefined)	inactive
COc1ccc(OC)cc1	inactive
Cc1cnc(NC(=O)C2=C(O)c3ccccc3S(=O)(=O)N2C)s1	inactive
C=CC(=O)NC(C)(C)CS(=O)(=O)O	inactive
O=C1O[C@H](CO)[C@@H](O)[C@H](O)[C@H]1O	inactive
Cc1ccccc1C=O	inactive
CCCCN(CCCC)CCCC	inactive
CCOC(=O)/C=C\C(=O)OCC	inactive
C=C(C)C1CC=C(C)C(OC(C)=O)C1 (centres undefined)	inactive
CCc1ccc(O)cc1	inactive
O=C(O)CN(CC(=O)O)CC(=O)O	inactive
Cn1c(=O)c2[nH]cnc2n(C)c1=O	inactive
O=c1[nH]cc(F)c(=O)[nH]1	2.63 µM (active) and 7.93 µM (active)
O=CCc1ccccc1	inactive
Cc1cccc(O)c1C	inactive
C/C=C1/CC2C=CC1C2 (centres undefined)	inactive
CCCCCCCCCCC(CO)CCCCCCCC (centres undefined)	inactive
CS(=O)(=O)c1ccc([C@@H](O)[C@@H](CO)NC(=O)C(Cl)Cl)cc1	inactive

SMILES	Potency
Cc1cn([C@H]2C[C@H](N=[N+]=[N-])[C@@H](CO)O2)c(=O)[nH]c1=O	inactive
O=C1OC(c2ccc(O)cc2)(c2ccc(O)cc2)c2ccccc21	inactive
O=S1(=O)CCCO1	inactive
CC1=C(/C=C/C(C)=C/C=C/C(C)=C/C(=O)O)C(C)(C)CCC1	inactive
O=C1CCCC1	inactive
C=C(C)OC(C)=O	inactive
O=c1ccc2ccccc2o1	inactive
Nc1ncnc2nc[nH]c12	inactive
CC(C)(Oc1ccc(C2CC2(Cl)Cl)cc1)C(=O)O (centres undefined)	inactive
CC(=O)CC/C=C(\C)CCC=C(C)C	inactive
OCCOCCOCCOCCO	inactive
CCCCC(=O)O	inactive
O=C(O)c1ccc(C(=O)O)cc1	inactive
O=Cc1ccccc1O	inactive
Cc1ccc(N)c(S(=O)(=O)O)c1	inactive
NC(=O)c1cccnc1	inactive
COc1cc(C=O)ccc1O	inactive
Brc1ccc(Oc2ccc(Br)cc2)cc1	inactive
C[C@]12C=CC(=O)C=C1CC[C@H]1[C@@H]3C[C@@H](O)[C@](O)(C(=O)CO)[C@@]3(C)C[C@H](O)[C@@]12F	inactive
C=CC(C)(C)C	inactive
CCCCCCCCOc1ccc(C(=O)c2ccccc2)c(O)c1	inactive
CCCCOCCOCCO	inactive
OCc1cccc(Oc2ccccc2)c1	inactive
NC(=O)NC(N)=O	inactive
CC(C)[N+](C)(CCOC(=O)C1c2ccccc2Oc2ccccc21)C(C)C	inactive
CCCCCC/C=C/CCCCCCCC(=O)O	inactive
CCCCC(CC)COC(=O)c1ccc(C(=O)OCC(CC)CCCC)cc1 (centres undefined)	inactive

SMILES	Potency
CC(C)(C)c1cccc(C(C)(C)C)c1O	inactive
C[C@]12CC[C@@H]3c4ccc(O)cc4CC[C@H]3[C@@H]1CC[C@@H]2O	inactive
O=C1CCc2ccccc2O1	inactive
OCCO	inactive
CC(=O)Nc1ccc2c(c1)Cc1cc(NC(C)=O)ccc1-2	inactive
CCCCCCC(C)O (centres undefined)	inactive
C=CCCCCCCCCCC	inactive
CN(C)CCOCCN(C)C	inactive
O=C(O)Cc1ccccc1Nc1c(Cl)cccc1Cl	inactive
O=C=NCCCCCCN=C=O	inactive
O=C(O)c1ccccc1C(=O)O	inactive
COC(=O)CCC(=O)OC	inactive
Nc1nc2ccccc2[nH]1	inactive
COc1ccccc1OCC(O)CO (centres undefined)	inactive
OC[C@H]1O[C@H](O[C@]2(CCl)O[C@H](CCl)[C@@H](O)[C@@H]2O)[C@H](O)[C@@H](O)[C@H]1Cl	inactive
COc1cc(NC(=O)CC(C)=O)c(OC)cc1Cl	inactive
Brc1cc(Oc2cc(Br)c(Br)c(Br)c2Br)c(Br)c(Br)c1Br	inactive
O=C(Cl)c1c(Cl)c(Cl)c(C(=O)Cl)c(Cl)c1Cl	inactive
C=C(C)C(=O)O	inactive
CC(CCC(=O)O)(c1ccc(O)cc1)c1ccc(O)cc1	inactive
OC(Cn1cncn1)(Cn1cncn1)c1ccc(F)cc1F	inactive
NC(=O)c1cnccn1	inactive
CCCCCC(=O)O	inactive
CCCCCCO	inactive
CCCCCCc1ccc(O)cc1O	inactive
